Assay outcomes deposited in PubChem BioAssay by The Scripps Research Institute Molecular Screening Center.
CHO-K1 Ca antag – nonselective inhibitor or artifact in parental CHO-K1 cells; ATP-induced calcium, Fluo-8 fluorescence; inhibition, % at 3 µM; actives 0.6% (n = 360,000);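 active = inhibition above a per-plate cutoff, the plate's mean sample inhibition plus 3 SD, cut at about 24% in these data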;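 also: 0% = DMSO plus EC80 ATP and 100% = DMSO alone without ATP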
CHO-K1 Ca PAM – M1 PAM counterscreen hit in parental CHO-K1 cells | ATP EC20, Fluo-8 calcium fluorescence; 0% at ATP EC20, 100% at ATP max | activation, % at 3 µM | actives 0.02% (n = 360,000) | AID 602247;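 active = activation above the run cutoff, the mean activation of all test compounds plus 3 SD, cut at about 40% in these data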;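 also: peak over basal fluorescence ratio in a 140 s read after ATP addition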
CHO-K1 Ca ag – M1 agonist counterscreen hit in parental CHO-K1 cells; Fluo-8 calcium fluorescence; scaled to maximal ATP response, vehicle zero; activation, % at 3 µM; actives 0.48% (n = 360,000); AID 602248; in the data active = activation above about 15%;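 also: untransfected CHO-K1 host cells lacking M1 receptor as counterscreen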
CHRM1 PAM – human CHRM1 positive allosteric modulation. P11229. actives 0.088% (n = 360,000). activation, % at 3 µM. CHO-K1 hM1, Fluo-8 calcium fluorescence, ACh EC20; 0% = ACh EC20, 100% = maximal ACh. AID 588819; in the data active = activation above about 19%, passing the limit was not always enough
Target sequence (P11229 whole entry, looked up): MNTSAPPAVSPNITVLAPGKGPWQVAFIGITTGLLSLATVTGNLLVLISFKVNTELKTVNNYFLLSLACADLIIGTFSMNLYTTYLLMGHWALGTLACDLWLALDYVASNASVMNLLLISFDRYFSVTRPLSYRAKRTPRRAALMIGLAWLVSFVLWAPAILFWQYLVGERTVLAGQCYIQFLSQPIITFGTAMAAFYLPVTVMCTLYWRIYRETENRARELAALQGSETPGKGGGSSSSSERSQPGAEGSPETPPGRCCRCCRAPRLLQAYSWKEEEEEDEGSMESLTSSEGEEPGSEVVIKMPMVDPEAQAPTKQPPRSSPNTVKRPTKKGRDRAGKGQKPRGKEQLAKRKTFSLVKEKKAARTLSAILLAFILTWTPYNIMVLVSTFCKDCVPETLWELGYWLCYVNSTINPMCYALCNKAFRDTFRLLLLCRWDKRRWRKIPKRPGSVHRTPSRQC
CHRM1 agonist – agonists of human M1 muscarinic receptor. AID 588814. activation, % at 3 µM. CHO-K1 hM1, Fluo-8 calcium fluorescence, agonist mode; 0% DMSO, 100% acetylcholine EC100. P11229. actives 0.33% (n = 360,000);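 active = activation above the run's mean compound activation plus 3 SD, cut at about 16% in these data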;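 also: peak over basal fluorescence ratio within a 140 s kinetic read after compound addition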
CHRM1 antagonist – antagonists of human M1 muscarinic receptor; P11229; inhibition, % at 3 µM; CHO-K1 hM1, Fluo-8 calcium fluorescence, ACh EC80 antagonist; AID 588852; actives 1.3% (n = 360,000);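 active = percent inhibition above its own plate's cutoff, namely the mean of that plate's compound wells plus 3 SD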;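 also: peak over basal fluorescence ratio during 140 s after agonist addition; 0% = ACh EC80 plus DMSO and 100% = DMSO alone without agonist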
The depositor's hits bear a star; · = no result shown; ! = a repeat was not active. The list is not random: actives were taken first. Their share in the collection is about 2.3%.

SMILES	CHO-K1 Ca antag	CHO-K1 Ca PAM	CHO-K1 Ca ag	CHRM1 PAM	CHRM1 agonist	CHRM1 antagonist
CN(C)c1nc(N(C)C)nc(N2CCCCC2)n1	11.6	-3.9	-0.4	-1.1	-5.0	21.5*
COC(CNC(=O)c1ccc2c(c1)ncn2-c1ccc(C)cc1C)OC	-1.3	-2.1	17.5*	8.7	-4.5	-4.7
CCOC(=O)C1=C[C@@H](CC)N(S(=O)(=O)c2ccc([N+](=O)[O-])cc2)[C@H]1c1ccccc1	5.6	15.8	4.6	-14.7	-6.1	17.1
CCCCCCCCCCOC(=O)Cn1c(COc2ccc(OC)cc2)[n+](C)c2ccccc21	13.4	-2.1	6.6	-16.4	-11.3	41.5*!
C[C@@H]1CN([C@@H](C)CO)C(=O)CCCn2nncc2CO[C@H]1CN(C)C(=O)Nc1ccccc1F	-8.8	17.6	1.0	10.0	-3.4	-13.8
Cc1cc(C)c2cc(CN(CCO)C(=O)Nc3ccc(F)cc3)c(=O)[nH]c2c1	25.8*	-7.0	-0.4	2.4	-1.7	-4.8
COc1ccc(OC)c(S(=O)(=O)n2nnc3ccccc32)c1	-2.7	9.6	0.1	4.3	-3.5	-5.2
COc1ccc([N+](=O)[O-])cc1NC(=O)c1cn(-c2ccc(C)c(C)c2)c(=O)c2ccccc12	1.3	18.1	0.2	-0.8	-4.7	8.2
CC(C)(C)N(Cc1ccccc1)C(=O)c1ccc(Br)o1	-14.4	6.3	-0.3	3.7	-6.7	-4.9
CCc1n[nH]c(=S)n1/N=C/c1cccc2ccccc12	-4.2	5.1	18.2*	3.8	-6.4	-6.8
O=C(CNC(=O)C1CCCCC1)Nc1ccccc1Cl	-3.5	20.9	0.2	13.6	-6.0	-10.7
O=C(OCC(=O)N1CCc2ccccc2C1)c1cc(=O)[nH]c2ccccc12	-4.2	13.1	14.5	3.0	-1.8	-24.7
Cc1cc2c(c(=O)n1CC1CCCO1)C(c1ccc3c(c1)OCO3)C(C#N)=C(N)O2 (centres undefined)	-9.2	20.1	0.4	9.0	-1.4	-7.6
O=C(NCc1ccccc1)c1ccc(CN2CCOCC2)cc1	10.4	-4.5	-0.1	8.0	-2.5	-5.1
Cc1cc(C(=O)CSc2nc3ccccc3c(=O)[nH]2)c(C)n1CC1CCCO1 (centres undefined)	23.7*	1.6	17.3*	-10.3	-1.9	25.4
CC1(C)C(=O)Nc2ccccc2N1C(=O)COC(=O)c1ccc(Cl)c(S(=O)(=O)NCc2ccccc2)c1	14.9	5.4	3.0	-11.9	1.1	30.1*
Cc1cc(Br)ccc1NC(=O)CNC(=O)CN(C)C1CCS(=O)(=O)C1 (centres undefined)	-6.8	-10.1	2.1	5.0	-3.4	-5.8
CC(C)[C@H](NC(=O)N1CCn2c1nc1ccccc12)C(=O)NC1CCCCC1	-3.4	-3.7	-0.8	12.2	-3.0	-10.9
C[C@@H]1CN([C@H](C)CO)C(=O)c2cc(Br)cnc2O[C@@H]1CN(C)C(=O)C1CCOCC1	-11.2	16.8	0.9	0.9	-4.5	-6.3
COc1ccc(NS(=O)(=O)c2ccc(C(=O)N(C)Cc3cccs3)cc2)cc1	-8.2	-1.1	20.2*	-7.3	25.3*	1.7
O=C(/C(N=Nc1cccc(C(F)(F)F)c1)=C(/O)c1cccs1)C(F)(F)F	1.8	20.6	16.5*	9.3	1.1	-6.9
Nc1c(C(=O)CSc2n[nH]c(-c3ccccc3)n2)c(=O)[nH]c(=O)n1C1CC1	-1.1	1.3	-0.4	29.2*	1.8	-26.8
Cc1ccccc1C(=O)NC1CC2CCCC(C1)N2Cc1ccc(Cl)cc1 (centres undefined)	-6.2	16.5	0.6	-26.0	-10.4	53.9*
CSc1ccc(C(=O)C2CCCN(Cc3ccc(N4CCNC4=O)cc3)C2)cc1 (centres undefined)	7.0	13.4	9.6	-28.4	-11.0	96.6*
CCc1ccc(NC(=O)C(C)Sc2ccc(S(=O)(=O)N3CCN(C)CC3)cn2)cc1 (centres undefined)	-16.6	7.5	1.9	-0.9	-4.5	4.5
SMILES	CHO-K1 Ca antag	CHO-K1 Ca PAM	CHO-K1 Ca ag	CHRM1 PAM	CHRM1 agonist	CHRM1 antagonist
O=C(c1cccc(Cl)c1)C1CCCN(S(=O)(=O)c2ccccc2)C1 (centres undefined)	-3.0	-5.6	1.9	-7.8	-2.4	18.3
Cc1c(Cl)cccc1NC(=O)[C@@H](NC(=O)c1ccccc1Cl)C(C)C	24.1*	-14.3	-0.4	1.8	-7.7	1.2
Fc1ccc(CNCc2ccc3c(c2)OCO3)cc1	10.3	-9.2	0.0	13.0	-1.3	-12.9
CCOC(=O)Cc1csc(NC(=O)CSc2cc(Cl)ccc2Cl)n1	3.7	-7.9	-0.2	5.6	0.9	-3.7
Fc1ccc(-c2cn(-c3ccccc3)c3[n+]2CCS3)cc1	-7.3	13.2	0.5	-12.4	-7.0	11.3
Cc1cc(OCC(O)CN2CCc3ccccc3C2)cc(C(C)C)c1 (centres undefined)	4.2	-8.7	2.4	-27.8	-6.1	31.7*
Cc1ccc(C)c(S(=O)(=O)N2CCCOC2CNC(=O)C(=O)NC2CC2)c1 (centres undefined)	8.1	-8.8	2.0	0.8	-0.3	5.1
CC1=C(C(=O)N(C)C)CC(CC(=O)NCCCCc2ccccc2)C(=O)N1Cc1ccc(F)cc1 (centres undefined)	19.8	-2.9	0.0	-14.8	34.5*	8.5
CCN1CCN(c2ccc(NC(=O)COc3ccc(Cl)cc3C)cc2)CC1	-10.6	0.3	2.3	-26.8	-7.7	100.3*
CCC(=O)N1CCc2cc(S(=O)(=O)NCCC(=O)N3CCN(c4cccc(C)c4)C(C)C3)ccc21 (centres undefined)	19.5	-6.8	15.8*	-16.0	1.0	23.1
O=C1C=C(/C=C/c2ccccc2)C[C@@H](c2ccc3c(c2)OCO3)C1	-11.8	14.8	0.2	-2.5	-2.7	4.3
COc1ccc(CN(CCC(c2ccc(F)cc2)C2CCOC(C)(C)C2)C(=O)c2ccco2)cc1 (centres undefined)	1.5	4.6	5.3	-23.6	-8.1	25.8*
O=C(Oc1ccc(-c2nnco2)cc1)C1CCN(C(=O)c2ccc(F)cc2)CC1	-5.3	21.8	2.3	4.1	-0.9	-0.5
COc1ccc(NC(=O)C(c2cc3c(cc2[N+](=O)[O-])OCO3)N(C)Cc2ccccc2)cc1 (centres undefined)	-2.8	28.7	21.9*	1.0	-1.2	2.5
O=C1C=C(c2cccc(CO)c2)C[C@@H](c2ccc(Cl)cc2)C1	-14.0	17.9	2.1	6.6	-2.8	-0.4
C[C@H]1CN(S(=O)C(C)(C)C)[C@H](CCO)/C1=C\c1ccccc1 (some centres undefined)	-8.4	11.8	0.3	10.2	-2.4	-12.9
COc1ccc(C(=O)CSc2nnc(-c3cccs3)n2-c2ccccc2)cc1	-18.1	15.2	0.7	4.3	-3.0	-3.2
CCOC(=O)C(=O)N(C)c1c(CC)nc2c(OCc3cc(Cl)cc(Cl)c3)cccn12	28.8*	-16.8	-0.5	-4.8	-9.0	-4.7
CC(C)C(=O)N1CCN(c2ccccc2NC(=O)c2ccc(C#N)cc2F)CC1	-1.8	4.5	22.1*	3.8	-6.4	8.8
